Records with an inconclusive call do not appear. Some compounds were tested as several samples or in several runs, with calls that do not always agree. Calls of active or inactive are those of the source. Rule for the calls: active = hit-call score of the fitted dose curve at least 0.9, where 1 is the maximum; inconclusive = response in the unintended direction; inactive = score below 0.9.
target: Retinoic acid receptor RXR-alpha (Homo sapiens) (UniProt P19793); assay: OT_NURR1_NURR1RXRa_1440: Odyssey Thera (OT) 24-hour HEK293T Protein Complementation Assay for Nurr1/retinoid X receptor (RXR) (AID 2283386)
Method: OT_NURR1_NURR1RXRa_1440 is a cell-based assay that uses HEK293T, a human kidney cell line, with measurements taken at 24 hours after chemical dosing in a 384-well plate.OT_NURR1_NURR1RXRa_1440 is one of one assay component(s) measured or calculated from the OT_NURR1_NURR1RXRa_1440 assay. It is designed to make measurements of protein fragment complementation, a form of binding reporter, as detected with fluorescence intensity signals by Protein-fragment Complementation technology.Data from the assay component OT_NURR1_NURR1RXRa_1440 was analyzed into 1 assay endpoint. This assay endpoint, OT_NURR1_NURR1RXRa_1440, was analyzed in the positive analysis fitting direction relative to DMSO as the negative control and baseline of activity. Using a type of binding reporter, measures of receptor for gain-of-signal activity can be used to understand the binding at the pathway-level as they relate to the gene RXRA. Furthermore, this assay endpoint can be referred to as a primary readout, because the performed assay has only produced 1 assay endpoint. To generalize the intended target to other relatable targets, this assay endpoint is annotated to the nuclear receptor intended target family, where the subfamily is non-steroidal.
Protein-fragment complementation assay, or PCA, is a method for the identification and quantification of protein-protein interactions. In the PCA, the proteins of interest ("bait" and "prey") are each covalently linked to fragments of a third protein (e.g. DHFR, which acts as a "reporter"). Interaction between the bait and the prey proteins brings the fragments of the reporter protein in close proximity to allow them to form a functional reporter protein whose activity can be measured.

Chain of Retinoic acid receptor RXR-alpha (Homo sapiens) (P19793 whole entry, looked up, the tested form may be a part): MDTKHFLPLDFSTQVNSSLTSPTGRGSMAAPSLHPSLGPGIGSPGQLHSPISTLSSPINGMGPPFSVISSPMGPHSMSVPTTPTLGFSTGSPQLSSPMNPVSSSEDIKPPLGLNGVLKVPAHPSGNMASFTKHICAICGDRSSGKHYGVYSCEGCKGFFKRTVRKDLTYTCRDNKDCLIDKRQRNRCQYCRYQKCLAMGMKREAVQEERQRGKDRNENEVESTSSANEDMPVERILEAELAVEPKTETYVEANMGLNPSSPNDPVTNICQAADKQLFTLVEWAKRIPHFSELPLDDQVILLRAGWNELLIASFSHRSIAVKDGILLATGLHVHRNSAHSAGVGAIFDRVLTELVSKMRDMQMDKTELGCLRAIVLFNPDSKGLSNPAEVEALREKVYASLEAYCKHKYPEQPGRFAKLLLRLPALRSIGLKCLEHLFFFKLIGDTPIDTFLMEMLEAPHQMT

Compound | outcome | AC50
Cc1nc(-c2ccc3c(c2)CCN(CCC2CCC(NC(=O)/C=C/c4ccc(F)cc4)CC2)CC3)no1 (stereo not given) | inactive | –
Cc1ccc(C)c(C)c1 | inactive | –
COc1cc(C=O)ccc1O | inactive | –
CC1=C(/C=C/C(C)=C/C=C/C(C)=C/CO)C(C)(C)CCC1 | inactive | 79.3 µM (active)
COCCOCCOC | inactive | –
CCCCCC(=O)O | inactive | –
CC(=O)OCCOCCOCCOC(C)=O | inactive | –
Nc1nc(N)c2nc(CNc3ccc(C(=O)N[C@@H](CCC(=O)O)C(=O)O)cc3)cnc2n1 | inactive | –
CCOc1ccc2c(c1)C(C)=CC(C)(C)N2 | inactive | –
COCCOC[C@H](CC1(C(=O)NC2CCC(C(=O)O)CC2)CCCC1)C(=O)Oc1ccc2c(c1)CCC2 (stereo not given in full) | inactive | –
C[C@]12C=CC(=O)C=C1CC[C@@H]1[C@@H]2C(=O)C[C@@]2(C)[C@H]1CC[C@]2(O)C(=O)CO | inactive | –
CC(=O)OC/C=C(\C)CCC=C(C)C | inactive | –
O=[N+]([O-])C(CO)(CO)CO | inactive | –
CC1(C)NC(=O)NC1=O | inactive | –
CCCCOC(=O)CCCCCCCCC(=O)OCCCC | inactive | –
Cc1ccccc1Cl | inactive | –
CC(C)(C)c1cc(O)c(C(C)(C)C)cc1O | inactive | 33.3 µM (active)
CC(=O)Oc1ccccc1C(=O)O | inactive | –

Compound | outcome | AC50
Cc1c(C(=O)O)c(O)cc2c1C(=O)c1c(O)c([C@@H]3O[C@H](CO)[C@@H](O)[C@H](O)[C@H]3O)c(O)c(O)c1C2=O | inactive | –
Cc1cccc(Nc2cc(Cl)nc(SCC(=O)O)n2)c1C | inactive | –
Nc1ccccc1N | inactive | –
COc1ccc(S(=O)(=O)N2C(=O)[C@@](c3ccccc3OC)(N3C[C@H](O)C[C@H]3C(=O)N(C)C)c3cc(Cl)ccc32)c(OC)c1 | inactive | 79.5 µM (active)
COc1ccc(C)cc1N | inactive | –
Cc1cc(=O)[nH]c(=S)[nH]1 | inactive | –
CN1CCCC1=O | inactive | –
CCCCCCCCCCCCCCCC | inactive | –
CC(C)c1ccc(C(=O)N=C(N)N)cc1S(C)(=O)=O | inactive | –
COc1cc(S(=O)(=O)O)c(C)cc1N=Nc1c(O)ccc2cc(S(=O)(=O)O)ccc12 | inactive | 75.9 µM (active)
CC(=O)C(C)=CC1C(C)=CCCC1(C)C (stereo not given) | inactive | –
C=CCOC(=O)c1ccccc1C(=O)OCC=C | inactive | –
C1CCC(SSC2CCCCC2)CC1 | inactive | –
CCCCCCCCCCC | inactive | –
c1cc(-c2ccncc2)ccn1 | inactive | –
CCOC(=O)C(C)(C)Oc1ccc(Cl)cc1 | inactive | –
CCOC(=O)CCC(=O)OCC | inactive | –
O=c1c(O)c(-c2ccc(O)c(O)c2)oc2cc(O)cc(O)c12 | inactive | –

Reference: PubChem BioAssay (EPA / NIEHS)
